“And” between values parts separate entries of the source, which are not always exact repeats. Identical values can stand only once. Records with an inconclusive call do not appear. Some compounds were tested as several samples or in several runs, with calls that do not always agree. The source made the active and inactive calls. Rule for the calls, unless noted: active = hit-call score of the fitted dose curve at least 0.9, where 1 is the maximum; inconclusive = response in the unintended direction; inactive = score below 0.9.
Assays:
[1] = BSK_3C_VCAM1: BioMAP Diversity Plus: 3C Assay for Vascular cell adhesion molecule 1 (VCAM1) Biomarker Activity (AID 2282999; active = hit-call score of the fitted dose curve at least 0.9, where 1 is the maximum; inactive = score below 0.9); conditions: BioMAP 3C HUVEC, VCAM1 ELISA, cytokine-stimulated; actives raise or lower the signal
Method in brief: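 Human umbilical vein endothelial cells (3C system), biomarker read by ELISA 24 h after dosing; bidirectional fit against DMSO baseline. Cytotoxicity tracked by SRB total-protein staining in parallel cultures at biomarker time.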

[2] = BSK_4H_Eotaxin3: BioMAP Diversity Plus: 4H Assay for Eotaxin 3 Biomarker Activity (AID 2283000; active = hit-call score of the fitted dose curve at least 0.9, where 1 is the maximum; inactive = score below 0.9); conditions: primary human endothelial cells (HUVEC); actives raise or lower the signal
Method in brief: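 Eotaxin-3 (CCL26) levels were measured by ELISA in HUVEC primary cultures 24 h post-dosing. Gain or loss of signal was fitted in both directions, with DMSO serving as baseline and negative control.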

[3] = biological target: human Peroxisome Proliferator-activated Receptor alpha (PPARa), PPARA (gene 5465) (UniProt Q07869); experiment: ATG_PPARa_TRANS: Attagene TRANS-FACTORIAL HepG2 Assay for human Peroxisome Proliferator-activated Receptor alpha (PPARa) (AID 2283001);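 for AC50: potency for gain of reporter signal over DMSO so agonist or activator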
Sequence of human Peroxisome Proliferator-activated Receptor alpha (PPARa), PPARA (gene 5465) (Q07869 whole entry, looked up, the tested form may be a part): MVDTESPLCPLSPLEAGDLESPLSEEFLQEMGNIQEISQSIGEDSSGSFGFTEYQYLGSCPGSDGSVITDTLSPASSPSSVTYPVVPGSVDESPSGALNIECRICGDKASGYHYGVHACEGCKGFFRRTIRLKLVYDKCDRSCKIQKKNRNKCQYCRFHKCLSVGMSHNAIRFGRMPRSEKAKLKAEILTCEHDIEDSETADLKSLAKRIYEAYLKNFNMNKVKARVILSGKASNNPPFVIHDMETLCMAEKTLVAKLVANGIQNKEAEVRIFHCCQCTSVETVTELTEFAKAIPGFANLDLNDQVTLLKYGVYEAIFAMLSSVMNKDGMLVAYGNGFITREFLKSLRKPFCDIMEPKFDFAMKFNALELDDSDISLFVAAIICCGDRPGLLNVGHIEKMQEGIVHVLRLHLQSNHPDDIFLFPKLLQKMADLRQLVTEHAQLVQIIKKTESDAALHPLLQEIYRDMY
Method in brief: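 HepG2 cells transiently transfected with multiplexed GAL4-UAS reporters driven by exogenous chimeric NR-Gal4 proteins; reporter mRNA measured after 24 h dosing. Read-out by RT-PCR, 6-FAM labelling, HpaI digestion and capillary electrophoresis; gain of signal versus DMSO.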

[4] = read-out: Intercellular Adhesion Molecule 1 (ICAM1), ICAM1 (gene 3383); experiment: BSK_3C_ICAM1: BioMAP Diversity Plus: 3C Assay for Intercellular Adhesion Molecule 1 (ICAM1) Biomarker Activity (AID 2283003; active = hit-call score of the fitted dose curve at least 0.9, where 1 is the maximum; inactive = score below 0.9); conditions: primary human endothelial cells (HUVEC); actives raise or lower the signal
Method in brief: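 HUVEC primary cells stimulated under 3C conditions; ICAM1 measured by ELISA 24 h after compound dosing. Curves fitted bidirectionally against the DMSO baseline. Overt cytotoxicity checked by SRB staining of parallel cultures.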

[5] = biological target: Retinoic acid receptor alpha (Homo sapiens) (UniProt P10276); experiment: ATG_RARa_TRANS: Attagene TRANS-FACTORIAL HepG2 Assay for human Retinoic Acid Receptor alpha (RARa) (AID 2283005)
Sequence of Retinoic acid receptor alpha (Homo sapiens) (P10276 whole entry, looked up, the tested form may be a part): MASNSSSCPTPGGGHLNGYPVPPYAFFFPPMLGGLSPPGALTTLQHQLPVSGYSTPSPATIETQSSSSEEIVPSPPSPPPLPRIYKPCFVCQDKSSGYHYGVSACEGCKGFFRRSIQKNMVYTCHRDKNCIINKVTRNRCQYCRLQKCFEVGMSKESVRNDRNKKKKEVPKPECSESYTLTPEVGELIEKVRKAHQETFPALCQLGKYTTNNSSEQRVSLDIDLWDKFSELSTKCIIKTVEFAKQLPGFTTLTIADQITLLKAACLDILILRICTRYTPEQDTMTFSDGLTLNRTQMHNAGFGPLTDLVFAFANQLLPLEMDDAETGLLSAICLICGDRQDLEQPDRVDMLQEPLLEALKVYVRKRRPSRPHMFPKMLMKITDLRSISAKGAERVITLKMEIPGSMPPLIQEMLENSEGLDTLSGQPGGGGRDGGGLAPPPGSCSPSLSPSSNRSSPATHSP
Method in brief: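 HepG2 transiently transfected with multiplex GAL4-UAS reporter units including a human RARa–GAL4 chimera; 24 h compound exposure. Reporter mRNA quantified by RT-PCR, 6-FAM labeling and capillary electrophoresis; gain of signal versus DMSO.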

[6] = BSK_3C_Proliferation: Cell Proliferation Assessment in the BioMAP Diversity Plus: 3C Assay (AID 2283006; active = hit-call score of the fitted dose curve at least 0.9, where 1 is the maximum; inactive = score below 0.9;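 for AC50: potency may reflect either rise or fall in cell number versus DMSO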); conditions: primary human endothelial cells (HUVEC)
Method in brief: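 Subconfluent HUVEC (3C system) cultured with chemical; relative cell number read at 48 h by sulforhodamine B total-protein staining (0.1% SRB after 10% TCA fixation, 560 nm). Bidirectional fit relative to DMSO.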

[7] = biological target: Peroxisome proliferator-activated receptor gamma (Homo sapiens) (UniProt P37231); experiment: ATG_PPARg_TRANS: Attagene TRANS-FACTORIAL HepG2 Assay for human Peroxisome Proliferator-activated Receptor-gamma (PPARg) (AID 2283007)
Sequence of Peroxisome proliferator-activated receptor gamma (Homo sapiens) (P37231 whole entry, looked up): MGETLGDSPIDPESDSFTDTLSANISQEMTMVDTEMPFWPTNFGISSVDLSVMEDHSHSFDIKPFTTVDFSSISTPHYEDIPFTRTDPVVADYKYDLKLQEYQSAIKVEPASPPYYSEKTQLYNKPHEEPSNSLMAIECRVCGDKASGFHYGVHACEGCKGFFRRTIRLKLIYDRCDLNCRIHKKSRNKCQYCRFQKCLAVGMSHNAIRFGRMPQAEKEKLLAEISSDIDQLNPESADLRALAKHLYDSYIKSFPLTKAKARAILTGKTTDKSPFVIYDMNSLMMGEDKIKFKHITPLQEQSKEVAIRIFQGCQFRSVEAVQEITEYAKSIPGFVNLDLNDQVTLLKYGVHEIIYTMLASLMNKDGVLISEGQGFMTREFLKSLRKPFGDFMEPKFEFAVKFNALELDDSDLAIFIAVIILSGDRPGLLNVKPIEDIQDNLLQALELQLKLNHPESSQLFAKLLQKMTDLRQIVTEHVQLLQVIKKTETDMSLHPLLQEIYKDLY
Method in brief: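 Human hepatoma HepG2, transient MRTU transfection, 24 h treatment. mRNA reporter signal by RT-PCR plus capillary electrophoresis, fluorescence detection; fitted for increase over DMSO negative control.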

[8] = biological target: Nuclear receptor subfamily 1 group I member 2 (Homo sapiens) (UniProt O75469); experiment: ATG_PXR_TRANS: Attagene TRANS-FACTORIAL HepG2 Assay for human Pregnane X Receptor (PXR) (AID 2283008)
Sequence of Nuclear receptor subfamily 1 group I member 2 (Homo sapiens) (O75469 whole entry, looked up, the tested form may be a part): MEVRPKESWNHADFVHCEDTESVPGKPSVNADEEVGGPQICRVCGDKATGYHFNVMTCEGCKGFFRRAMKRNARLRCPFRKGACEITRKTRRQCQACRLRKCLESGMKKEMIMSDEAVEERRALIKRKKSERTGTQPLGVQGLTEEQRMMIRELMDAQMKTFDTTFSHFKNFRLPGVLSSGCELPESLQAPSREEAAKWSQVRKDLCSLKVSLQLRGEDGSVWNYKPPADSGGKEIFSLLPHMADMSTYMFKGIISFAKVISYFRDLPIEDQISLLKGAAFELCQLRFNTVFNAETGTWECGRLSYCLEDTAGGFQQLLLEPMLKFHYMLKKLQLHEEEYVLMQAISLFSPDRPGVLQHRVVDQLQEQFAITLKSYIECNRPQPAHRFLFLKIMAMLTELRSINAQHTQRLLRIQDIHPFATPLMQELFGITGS
Method in brief: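 HepG2 cells transiently transfected with multiple reporter units, here a PXR-GAL4 chimera driving a GAL4-UAS reporter; 24 h compound exposure. Reporter mRNA measured by RT-PCR, FAM labelling and capillary electrophoresis; gain of signal fitted against DMSO baseline.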

[9] = biological target: human Peroxisome Proliferator-activated Receptor delta (PPARd), PPARD (gene 5467) (UniProt Q03181); experiment: ATG_PPARd_TRANS: Attagene TRANS-FACTORIAL HepG2 Assay for human Peroxisome Proliferator-activated Receptor delta (PPARd) (AID 2283002)
Sequence of human Peroxisome Proliferator-activated Receptor delta (PPARd), PPARD (gene 5467) (Q03181 whole entry, looked up, the tested form may be a part): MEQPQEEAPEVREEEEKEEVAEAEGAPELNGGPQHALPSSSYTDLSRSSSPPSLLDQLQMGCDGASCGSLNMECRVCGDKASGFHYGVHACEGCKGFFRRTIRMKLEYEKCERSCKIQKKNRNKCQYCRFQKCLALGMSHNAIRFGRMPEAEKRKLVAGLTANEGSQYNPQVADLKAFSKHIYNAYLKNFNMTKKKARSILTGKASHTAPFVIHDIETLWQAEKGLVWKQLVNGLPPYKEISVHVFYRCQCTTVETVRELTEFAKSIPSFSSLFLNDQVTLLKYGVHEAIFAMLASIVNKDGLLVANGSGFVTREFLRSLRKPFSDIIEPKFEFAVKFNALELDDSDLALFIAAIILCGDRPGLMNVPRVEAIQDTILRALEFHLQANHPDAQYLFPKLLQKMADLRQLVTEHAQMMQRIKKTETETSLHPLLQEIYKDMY
Method in brief: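 HepG2 cells transiently transfected with GAL4-UAS multiplexed reporter units driven by exogenous chimeric NR-GAL4 proteins; 24 h compound exposure. Reporter mRNA measured by RT-PCR, 6-FAM primer extension, HpaI digestion and capillary electrophoresis; gain of signal fitted relative to DMSO.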

[10] = biological target: human Retinoic Acid Receptor beta (RARb), RARB (gene 5915) (UniProt P10826); experiment: ATG_RARb_TRANS: Attagene TRANS-FACTORIAL HepG2 Assay for human Retinoic Acid Receptor beta (AID 2283004)
Sequence of human Retinoic Acid Receptor beta (RARb), RARB (gene 5915) (P10826 whole entry, looked up, the tested form may be a part): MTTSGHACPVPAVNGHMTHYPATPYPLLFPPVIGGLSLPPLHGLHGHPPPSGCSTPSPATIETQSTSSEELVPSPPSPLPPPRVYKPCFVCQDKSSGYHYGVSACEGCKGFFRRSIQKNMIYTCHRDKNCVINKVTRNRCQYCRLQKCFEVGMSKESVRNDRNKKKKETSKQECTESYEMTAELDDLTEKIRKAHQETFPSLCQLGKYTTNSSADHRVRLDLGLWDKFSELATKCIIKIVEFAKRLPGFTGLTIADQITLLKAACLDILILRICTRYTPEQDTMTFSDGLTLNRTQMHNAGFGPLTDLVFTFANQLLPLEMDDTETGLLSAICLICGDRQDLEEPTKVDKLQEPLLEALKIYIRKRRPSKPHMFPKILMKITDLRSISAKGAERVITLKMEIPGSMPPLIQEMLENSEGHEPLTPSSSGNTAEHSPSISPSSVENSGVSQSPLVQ
Method in brief: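 HepG2 cells were transiently transfected with GAL4-UAS reporter units that report activity of exogenous chimeric NR-Gal4 proteins, then exposed to compound for 24 h. Reporter mRNA was quantified by RT-PCR with capillary electrophoresis fluorescence, as gain of signal over DMSO.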

Measured: AC50

CCCCCCCCCC[N+](C)(C)CCCCCCCCCC
inactive: [3] | [5] | [7] | [8]
active: [1] 6.12 µM | [2] 4.08 µM | [4] 6.48 µM | [6] 1.8 µM

CN(C)CCO
not listed: [5]
inactive: all other assays above

CC#Cc1cc(C)nc(Nc2ccccc2)n1
active: [3] 606 nM | [6] 17.9 µM | [7] 6.26 µM
not listed: [5] | [10]
inactive: all other assays above

CCCCCCOC(=O)c1ccccc1C(=O)OCCCCCC
active: [6] 14.6 µM | [7] 12.9 µM | [8] 4.17 µM
not listed: [5] | [10]
inactive: all other assays above

CCC(C)(CC)c1cc(NC(=O)c2c(OC)cccc2OC)on1
active: [8] 0.692 µM
not listed: [3] | [5] | [10]
inactive: all other assays above

O=C(N[C@H]1CN2CCC1CC2)c1cc2ccoc2cn1
inactive: [1] | [2] | [3] | [4] | [6] | [8]

O=S(=O)(O)C(F)(F)C(F)(F)C(F)(F)C(F)(F)C(F)(F)C(F)(F)F
active: [7] 32.5 µM and 79.5 µM and 61.7 µM
not listed: [3] | [5] | [10]
inactive: all other assays above

CO/C=C(/C(=O)OC)c1ccccc1COc1cccc(C(F)(F)F)n1
active: [1] 20 µM | [2] 16.5 µM | [6] 1.82 µM | [7] 5.74 µM | [8] 0.264 µM
inactive: [4]

C[C@]12CCC(=O)C=C1CC[C@@H]1[C@@H]2CC[C@@]2(C)[C@H]1CC[C@]2(C)O
active: [6] 28.8 µM
not listed: [3] | [5] | [10]
inactive: all other assays above

CC1=C2C[C@H]3[C@@H](CC=C4C[C@@H](O)CC[C@@]43C)[C@@H]2CC[C@]12O[C@@H]1C[C@H](C)CN[C@H]1[C@H]2C
inactive: [1] | [2] | [9] | [4] | [5] | [6]

Nc1ccc(-c2ccc(N)cc2)cc1
not listed: [3] | [5] | [9]
inactive: all other assays above

O=C(NC(=O)c1cc(F)c(F)cc1Cl)Nc1cc(F)ccc1N1CCC(C(=O)O)CC1
active: [7] 0.954 µM
not listed: [5] | [9] | [10]
inactive: all other assays above

CC(C)C(=O)OCC(C)(C)C(OC(=O)C(C)C)C(C)C (stereo not given)
active: [6] 31.6 µM | [8] 0.483 µM
inactive: [1] | [2] | [3] | [4]

CCC(=O)O[C@H]1CC[C@H]2[C@@H]3CCC4=CC(=O)CC[C@]4(C)[C@H]3CC[C@]12C
active: [1] 35.6 µM | [2] 36 µM | [4] 35.8 µM | [6] 23 µM | [8] 27.8 µM
inactive: [9] | [10] | [5] | [7] | [8]

Clc1ccc(C(Cl)(Cl)Cl)cc1
not listed: [5] | [9] | [10]
inactive: all other assays above

ClC1=C(Cl)[C@]2(Cl)[C@@H]3[C@@H](Cl)[C@H]4O[C@H]4[C@@H]3C1(Cl)C2(Cl)Cl
active: [6] 11.2 µM | [8] 4.39 µM
inactive: [1] | [2] | [9] | [4] | [5]

C=CC(N)=O
not listed: [3] | [7] | [9]
inactive: all other assays above

CC(C)(O)C(=O)Nc1ccc([N+](=O)[O-])c(C(F)(F)F)c1
active: [8] 21.2 µM
inactive: [1] | [2] | [3] | [4] | [6] | [8]
